Screening results from PubChem BioAssay.
Sampled rows, rich in hits. Any-hit rate of the full collection: about 2.2%.
ABCB6 inh 2 = human ABCB6 transporter inhibition; fluorescence ratio to DMSO, % at 10 µM; K562-ABCB6 porphyrin accumulation, flow cytometry, 1 h; hits give low values; 0.19% of 360,000 active; AID 602162;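 active means fluorescence ratio to DMSO below 75%, the collection mean minus 3 SD; inconclusive means too few cells collected in the well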;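 further: signal is porphyrin accumulated inside mitochondria; lower ratio means ABCB6 inhibition with less porphyrin fluorescence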
iPSC survival up = hiPSC single-cell survival enhancement | 0.044% of 360,000 active | survival enhancement, % at 20 µM | ATPlite luminescence; 100% = ROCK inhibitor wells, 0% = DMSO; in the data active means survival enhancement above about 18%;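 further: cells exposed to compounds for 16 hours before the ATP read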
Cardio protect = modulators protecting cardiomyocytes from myocardial damage; H9c2 cardiomyocytes, H2O2 injury protection, ATPLite, 2 h; protection from H2O2 cell death, % at 20 µM; 0.63% of 360,000 active; AID 588492;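 active means compounds giving at least 50% protection of heart cells from peroxide-induced death in the single-dose screen, raw or plate-pattern-corrected value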
MIN6 prolif = induces beta-cell replication in MIN6 cells. MIN6 cells proliferation, ATPlite luminescence, 48 h; cells starved in 0.2% serum; 100% = growth in 10% serum. proliferation, % at 10 µM. 0.29% of 330,000 active. AID 2380;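 active means compounds whose signal lies at least 3.5 SD above the mean of all wells on their plate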
Myeloid diff 2 = promotes myeloid progenitor differentiation; calls only at 10 µM; ER-HoxA9 myeloid progenitors, lysozyme-GFP differentiation, flow cytometry; 1% of 360,000 active;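 active means normalized GFP-positive differentiation at or above the plate's own cutoff, the solvent-only control mean plus 3 SD; inconclusive means no clear call, values can overlap the other calls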;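 further: cells exposed to compound for four days before flow analysis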
Of the large screens only hits and unclear results are named; the others gave an inactive call.

C[C@@H]1CCCCO[C@@H](CN(C)S(=O)(=O)c2cccs2)[C@@H](C)CN([C@H](C)CO)C(=O)c2cc(NS(=O)(=O)c3ccccc3)ccc2O1	iPSC survival up 22.1 (no result: MIN6 prolif)
COc1cccc(Nc2nc(C(N)Cc3ccc(F)cc3)cs2)n1 (centres undefined)	Myeloid diff 2 active (no result: MIN6 prolif)
COc1cc(-c2cc(C(=O)NCc3ccco3)c3ccccc3n2)cc(OC)c1OC	Cardio protect 58.6
COc1cc(/C=C/C(=O)CC(=O)/C=C/c2ccc(O)c(OC)c2)ccc1O	Cardio protect 75
CS(=O)(=O)Nc1cccc(NC(=O)c2cccc3c(-c4cccc(C(N)=O)c4)coc23)c1	Cardio protect 54 (no result: MIN6 prolif)
CS(=O)(=O)N1N=C(c2ccccc2)CC1c1ccc2c(c1)OCO2 (centres undefined)	Myeloid diff 2 active (no result: MIN6 prolif)
CC(C)(C)OC(=O)NCCCC[C@H](NC(=O)c1nc[nH]c1C(=O)N[C@@H](CCCCNC(=O)OC(C)(C)C)C(=O)OC(C)(C)C)C(=O)OC(C)(C)C	Myeloid diff 2 inconclusive
Cc1ccc(S(=O)(=O)NNc2nnc(C)c(=O)[nH]2)cc1	none
Cc1cc(NC(=O)/C=C/c2ccccc2Cl)n(-c2nc3ccccc3[nH]2)n1	none
Cc1ccc(CC(=O)O/N=C(\N)c2ccncc2)cc1	Myeloid diff 2 active
Cc1ccc(Cc2c(-c3ccco3)nc3c(C)cc(Br)cn23)cc1	Myeloid diff 2 active (no result: MIN6 prolif)
CC(C)(C)c1ccc(Oc2ccc(NC(=O)c3ccco3)cn2)cc1	Myeloid diff 2 active
Cc1c(NC(=O)C(C)OC(=O)COc2ccccc2)c(=O)n(-c2ccccc2)n1C (centres undefined)	none
CCOc1ccc2[nH]c3nc(SCC(=O)OC(C)C)nnc3c2c1	none
O=C1CCCCC(=O)N(c2ccccc2)c2ccccc21	Myeloid diff 2 active
CC(C)n1c(SCC(=O)N2c3ccccc3Sc3ccccc32)nc2c1c(=O)n(C)c(=O)n2C	Myeloid diff 2 active (no result: MIN6 prolif)
CC(=O)Nc1ccc(S(=O)(=O)NCCSCc2c(Cl)cccc2Cl)cc1	none
CCOC(=O)CCS(=O)(=O)c1nc(-c2ccccc2)cc(C(F)(F)F)n1	ABCB6 inh 2 72 (no result: Myeloid diff 2)
CCN(CC)C(=O)c1sc2nc(-c3cccs3)cc(-c3ccc(Cl)cc3)c2c1N	none
COc1ccc(NC(=O)C2=CC(c3cccs3)=NS(=O)(=O)N2C)cc1	Myeloid diff 2 active
O=C(NCc1ccco1)C1CCCCN1S(=O)(=O)c1ccc(F)cc1 (centres undefined)	none
COc1ccc(CC(=O)NCCS(=O)(=O)N2CCN(c3ccccc3)CC2)cc1OC	none
Cc1cc(/C=C2\NC(=S)N(C)C2=O)ccc1N1CCCC1	Myeloid diff 2 active
Cc1noc(NS(=O)(=O)c2ccc(NC(=O)/C=C/c3ccccc3)cc2)c1C	none
CCCC[C@@H]1CNC(=S)N1CCC12CC3CC(CC(C3)C1)C2	none
O=C(O)c1ccc(N2CCCCCC2)c(N2C(=O)c3ccccc3C2=O)c1	none
COC(=O)[C@H](Cc1ccccc1)NC(=O)[C@@H](N)CC(=O)OCc1ccccc1	Myeloid diff 2 active
Cc1ccc(C2=Nc3ccccc3N(C(=O)c3ccccc3)C(C)C2)cc1 (centres undefined)	none
O=C(/C=C/c1cn(CC(O)CN2CCCCCC2)c2ccccc12)c1cccs1 (centres undefined)	Myeloid diff 2 active
CC1(C)Cc2c(sc3c2C(=O)N(c2ccccc2)C2=NCCN23)CS1	none
CN(C)CCCNCCCNC(=O)c1ccncc1	Myeloid diff 2 active
COc1ccc(-c2csc(NC(=O)CS(=O)(=O)c3ccccc3)n2)c(OC)c1	none (no result: MIN6 prolif)
Cc1cccc2cc(C#N)c(SCC(=O)NCC3CCCO3)nc12 (centres undefined)	none
Cc1nc(NC(=O)CCCC(=O)Nc2nc(C)c(C)s2)sc1C	none
COc1ccc(NC(=O)C2C3C=CC4(CN(Cc5cccnc5)C(=O)C24)O3)c(OC)c1 (centres undefined)	none
CCCCOc1ccc(C(=O)NCC(=O)NC(C)CCc2ccccc2)cc1 (centres undefined)	Myeloid diff 2 active
Clc1ccc2nc(-c3ccccc3)c(CN3CCOCC3)n2c1	none
CCCn1nc(C(=O)OCC(=O)c2c(N)n(C)c(=O)n(C)c2=O)c2ccccc2c1=O	Cardio protect 61
Cc1ccc(CNC(=O)c2ccc(N3CCC4(CC3)CC(c3ccccc3)=NO4)c(NC(=O)c3ccco3)c2)cc1	Myeloid diff 2 inconclusive
CCOC(=O)c1c(NC(=O)CSc2nc3ccccc3s2)sc(C)c1C	Myeloid diff 2 active
CCN(c1cccc(C)c1)c1ncnc2nc[nH]c12	none
CS(=O)(=O)N(Cc1cc2ccccc2[nH]c1=O)C1CCCCC1	iPSC survival up 27
COc1cc(/C=N/n2nnnc2Nc2ccccc2)cc(OC)c1OC	Cardio protect 85.0
CCCCCn1c(NC(=O)c2ccco2)c(S(=O)(=O)c2ccc(C)cc2)c2nc3ccccc3nc21	Myeloid diff 2 active
Cc1cc(NC(=O)c2cccs2)cc(-c2nc3ncccc3o2)c1O	Cardio protect 58
CCN(CC)C(=O)c1sc2nc(-c3cccs3)cc(-c3cccs3)c2c1N	Myeloid diff 2 active
CCNc1ccc(Br)cc(C(=O)/C=C/c2c(Cl)cccc2Cl)c1=O	Myeloid diff 2 active
C[C@H](CO)N1C[C@H](C)[C@H](CN(C)C(=O)NC2CCCCC2)Oc2ncc(Br)cc2C1=O	Myeloid diff 2 active (no result: MIN6 prolif)
O=C(Nc1ccc(N2CCCCC2)c(Cl)c1)c1cccnc1	Myeloid diff 2 active
Cc1ccc(C(=O)NCc2cccc(C(F)(F)F)c2)cc1S(=O)(=O)N1CCCCC1	none
CCOC(=O)c1cccc(S(=O)(=O)N(CCO)Cc2cc3cc(OC)ccc3[nH]c2=O)c1	none
COc1ccc(/C=N\NC(=O)c2cc(O)c(O)c(O)c2)cc1COc1ccc(C(=O)OCC(C)C)cc1	Cardio protect 53
COc1cc(NS(=O)(=O)c2ccc(N/C=C(\C#N)c3nc4cc(Cl)ccc4o3)cc2)nc(OC)n1	ABCB6 inh 2 55 (no result: Myeloid diff 2)
C[C@]12CCC3C(CC[C@H]4CC(O)CC[C@]34C)C1CC/C2=N/NC(=O)c1ccncc1 (some centres undefined)	Myeloid diff 2 active
COC(=O)C1(C)CCCC2(C)C3CCC(C(C)C)C(CO)C3C(CO)CC12 (centres undefined)	none (no result: MIN6 prolif)
COc1ccc(CNC(=O)CSc2n[nH]c(N)n2)cc1	none
O=C(CSc1nnnn1-c1ccc(F)cc1)c1ccc(O)c(O)c1	Cardio protect 54 (no result: MIN6 prolif)
Cc1sc(NC(=O)COc2cccc(-n3cnnn3)c2)c(C#N)c1C	Myeloid diff 2 inconclusive
COc1ccc2[nH]cc(/C=C/c3cc[n+](C)cc3)c2c1	Myeloid diff 2 active
COc1ccc(NC(=S)Nc2ccc(S(=O)(=O)N3CCOCC3)cc2)c(OC)c1	none
CCCOc1ccc2[nH]c(C(=O)N/N=C/c3cc(OC)c(OC)c(OC)c3)cc2c1	Cardio protect 59.4
COc1ccc(-c2cc(C(=O)NNC(=O)c3csc(N4CCOCC4)n3)c3ccccc3n2)cc1	Cardio protect 52.3
Cc1nnc(SCCn2c(N3CCCCC3)nc3c2c(=O)[nH]c(=O)n3C)s1	none
COCCCn1cnc2c(c1=O)c1nc3ccccc3nc1n2-c1ccccc1	none
Cc1ccc(Cn2cnc3c(cnn3C(C)(C)C)c2=O)cc1	none
COCCn1c(C)nnc1SCC(=O)NNC(=O)c1ccc(Br)cc1	none
O=C(CCNC(=O)c1ccco1)NNC(=O)c1ccc(Br)cc1	Myeloid diff 2 active (no result: MIN6 prolif)
